PubChem BioAssay AID435022 (Sanford-Burnham Center for Chemical Genomics, 2010)
The whole screen tested about 330,000 compounds, of which about 1,100 (0.33%) were called active. No stated cut-off is given here; in the data, active means inhibition above about 35%; inactive means the rest. Only a selection was taken, and actives are over-represented in it overall.

Experiment: lowers stimulated NF-kB luciferase signal in 697 B cells – cell-based, luminescence, uHTS, B-cell NF-kB inhibitor project, primary screen (AID 435022)
Settings: 697 B-cell NF-kB luciferase reporter, PMA/ionomycin, 16 h; at 4 µM; stronger effect = higher value

inhibition, inactive:
COc1ccc(CNc2nc(NCc3ccc(OC)cc3)c3ncn(C4CCCC4)c3n2)cc1 -55.3%
COc1ccc(OCC(=O)NN2Cc3ccccc3C2=N)cc1 0.554%
Cc1onc(-c2c(F)cccc2Cl)c1C(=O)OCC(=O)N1C(C)CCCC1C (stereo unspecified) -2.55%
COc1ccc(C2C=C(c3ccc(Br)cc3)Nc3nc(NS(C)(=O)=O)nn32)cc1 (stereo unspecified) 8.48%
O=C(CN1CCN(c2ccc(O)cc2)CC1)NC1CCCc2ccccc21 (stereo unspecified) 6.1%
Cc1ccc(-c2c[n+](CC(=O)Nc3ccccc3)c3n2CCC3)cc1 -7%
O=C1/C(=C/c2ccc(F)cc2)SC(=S)N1CCCC(=O)N1CCCCC1CCO (stereo unspecified) -3.3%
CC1(C)Oc2ccc3ccc(=O)oc3c2/C(=N/O)C1=O -15.2%
Cc1cccc(C(=O)Nc2ccc(C(=O)/C=C/c3cccs3)cc2)c1 6.21%
O=C(OCCO)c1cc(Cl)c(C(=O)OCCO)cc1Cl 19.5%
Cc1cc(C)nc(N2CCC(C(=O)Nc3ccc4c(c3)OCCO4)CC2)n1 -5.99%
CN1CC(c2ccccc2)C2(COc3ccccc3C2=O)C12C(=O)Nc1ccccc12 (stereo unspecified) 11.7%
CCCCC(CC)CNC(=O)C(=O)C1C(=O)Nc2ccccc21 (stereo unspecified) 13.5%
CCOc1ccc(C(=O)Nc2cc(Cl)ccc2-n2cncn2)cc1OC 14%
O=C(CSc1nc(-c2ccccc2)cs1)Nc1cccc([N+](=O)[O-])c1 1.61%
COc1ccc(NC(=O)Nc2ccc3c(c2)C(=O)N([C@H](C)CO)C[C@H](C)[C@@H](CN(C)C(=O)Nc2ccc4c(c2)OCO4)O3)cc1 -1.97%
CCCn1c(=NC(C)=O)c(C(=O)OCC)cc2c(=O)n3ccccc3nc21 4.14%
CCOc1ccc(NC(=O)CN(C)C(=O)c2cccc(S(=O)(=O)N3CCCC3)c2)cc1OCC 10.1%
CSc1ncccc1C(=O)OCc1ccc(Br)cc1 5.14%
COc1cc2c(cc1OC)CN(C(=O)c1ccc(S(=O)(=O)N3CCCCCC3)cc1)CC2 22.3%
Cn1nc(C(F)(F)F)cc1-c1ccc(/C=C(\C#N)C(=O)c2cccc(C(F)(F)F)c2)s1 -34.9%
Cc1[nH][nH]c(=O)c1C(c1ccc(-c2ccc(Cl)cc2)o1)c1c(C)[nH][nH]c1=O 15.2%
CCN(CCCNC(=O)c1ccc2c(c1)NC(=O)CN2C)c1cccc(C)c1 -19.3%

inhibition, active:
OCCN1CCN(C(=S)c2ccc(-c3ccccc3)cc2)CC1 55.1%
O=C(NCCCN1CCOCC1)c1cc(-c2ccc(Cl)cc2)on1 46.3%
COc1ccc(CNC(=O)CNC(=O)c2sc3ccccc3c2Cl)cc1OC 35%
